An excerpt weighted towards active compounds, which were near 6.5% of everything screened.
VACV mCherry inh – inhibitors of vaccinia virus infection (mCherry reporter signal) | Vaccinia virus mCherry reporter infection, fluorescence | Potency, µM (highest dose often 36.5 µM), for the others: at the top dose activity change, negative = inhibition, usual class: inhibitors | 310,000 tested, 0.63% active; calls by dose curve; tested in A549 cells; also: potency is read from the fitted curve at half-maximal effect; nearly all actives have a fitted effect of over 35% in size
MARV entry inh – inhibitors of Marburg virus binding or cell entry; 300,000 tested, 1.8% active; Potency, µM (doses to about 37.8 µM), without a hit: at the highest dose activity change, negative = inhibition, hits mostly inhibitors; Marburg virus pseudotyped entry inhibition, cell reporter; calls by dose curve; tested in HEK293 cells; also: potency is read from the fitted curve at half-maximal effect
Vaccinia Venus – vaccinia inhibition (Venus reporter). Vaccinia virus Venus reporter expression, fluorescence. AID 720580. Potency, µM (series often up to 36.5 µM), for the others: at the top dose activity change, negative = inhibition, most hits filed as inhibitors. 330,000 tested, 0.46% active; calls by dose curve; tested in A549 cells; also: potency is read from the fitted curve at half-maximal effect; nearly all actives have a fitted effect of over 30% in size
FMDV inh – blocks foot and mouth disease virus. FMDV antiviral cell-based qHTS. Potency, µM (top dose mostly 57.9 µM), without a hit: at the top dose activity change, negative = inhibition, hits mostly inhibitors. 410,000 tested, 1.2% active; calls by dose curve; tested in HEK293T cells; also: read-out not given here; potency is read from the fitted curve at half-maximal effect; nearly all actives have a fitted effect of over 45% in size
HCMV inh – inhibitors of human cytomegalovirus; 410,000 tested, 4.5% active; HFF cells, HCMV-luciferase reporter, 72 h; hits give low values; activity change, negative = inhibition, % at 57.5 µM; AID 1259415; in the data active = activity change below about -60%; inconclusive = no clear call, values can overlap the other calls; inactive = above about -39%
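Compounds were evaluated in HFFs infected with an HCMV luciferase reporter virus (MOI 1 PFU/cell). Luciferase in lysates collected 72 h post infection served as the replication measure.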
Lassa entry inh – Lassa virus entry inhibition. Lassa virus pseudotype entry inhibition, cell reporter. Potency, µM (highest dose often 37.9 µM), without a hit: top-dose activity change, negative = inhibition, hits mostly inhibitors. 300,000 tested, 1.2% active. AID 540256; calls by dose curve; tested in HEK293 cells; also: potency is read from the fitted curve at half-maximal effect; nearly all actives have a fitted effect of over 50% in size
The depositor's hits bear a star; ! = not active in a repeat; [ ] = another dose, or the depositor's remark. % is scaled to controls: 0 for no effect and ±100 for the full control effect.

How did Cc1ccc(C2=NCC(C)n3nc4ccccc4c32)cc1 (stereo not given) do in these assays?
HCMV inh: -9

Results for Clc1ccc2c(Cl)cc[n+](CCC3CCCCC3)c2c1 ?
VACV mCherry inh: 37%; Vaccinia Venus: -8%

How did C=CCn1c(SCC(=O)Nc2ccc(Br)cc2)nc(O)cc1=O do in these assays?
VACV mCherry inh: -13%; Vaccinia Venus: -10%; FMDV inh: -14%; HCMV inh: -100*

Results for COc1ccc(OC)c(CCNC(=O)CCn2c(=O)c3cccn3c3cccnc32)c1 ?
VACV mCherry inh: -14%; Vaccinia Venus: -6%; FMDV inh: -7%; HCMV inh: inconclusive; Lassa entry inh: 4%[46.1 µM]

Results for Cc1ccc(S(=O)(=O)c2nc(S(C)(=O)=O)sc2N2CCN(C)CC2)cc1 ?
FMDV inh: -2%; HCMV inh: -104*

Results for Cc1ccc(/C=C/C(=O)c2ccccc2O)cc1 ?
VACV mCherry inh: -2%; MARV entry inh: inconclusive; Vaccinia Venus: -15%; FMDV inh: -18%; HCMV inh: 9; Lassa entry inh: 19%

What do the screens show for `COCCn1c(=O)c(-c2ccccc2)nc2cnc(OC)nc21`?
FMDV inh: -16%

What do the screens show for `O=C(O)c1cccc(N/N=C/c2cccc3ccccc23)c1`?
VACV mCherry inh: -3%; MARV entry inh: 2µM*; Vaccinia Venus: -1%; FMDV inh: 4µM*; HCMV inh: 134; Lassa entry inh: inconclusive

How did Cc1ccc(/C=C2\SC(=S)N(CCCC(=O)NC3CCCC3)C2=O)cc1 do in these assays?
VACV mCherry inh: -10%; MARV entry inh: inconclusive; Vaccinia Venus: -13%; FMDV inh: 16µM*; HCMV inh: -61*; Lassa entry inh: 1.1µM*

Results for CCOc1cc2[nH]c(=O)n(CCCCC(=O)N3CCCCCC3)c(=O)c2cc1OCC ?
MARV entry inh: 8%; FMDV inh: -20%; HCMV inh: -104*; Lassa entry inh: inconclusive

Results for CCC(C(=O)N1CCN(c2ccccc2)CC1)n1nc(C)c2sc3ccccc3c2c1=O (stereo not given) ?
VACV mCherry inh: -9%; MARV entry inh: 1%[46.1 µM]; Vaccinia Venus: -11%; FMDV inh: -17%; HCMV inh: 2; Lassa entry inh: -1%[46.1 µM]

What do the screens show for `Cc1ccc(C(=O)OCC(=O)Nc2ccccc2)cc1NC(=O)c1ccco1`?
MARV entry inh: 1%; FMDV inh: 23%; HCMV inh: -7; Lassa entry inh: 6%

What do the screens show for `CCOC(=O)c1sc(N)c(C(=O)Nc2ccccc2OC)c1C`?
VACV mCherry inh: inconclusive; MARV entry inh: inconclusive; Vaccinia Venus: -27%; FMDV inh: -17%; HCMV inh: 6; Lassa entry inh: 2.5µM*

What do the screens show for `CCOC(=O)[C@]12Cc3ccc4ccccc4c3[C@H]1N(Cc1ccccc1)C(=O)c1ccccc12`?
VACV mCherry inh: -13%; Vaccinia Venus: -7%; FMDV inh: 22µM*; HCMV inh: 59

Results for Cc1cccc(NC(=O)CSc2cc(C)c3ccccc3n2)c1 ?
VACV mCherry inh: 1%; MARV entry inh: 2.2µM*; Vaccinia Venus: 16%; FMDV inh: -26%; HCMV inh: -74*; Lassa entry inh: inconclusive

What do the screens show for `O=C(CSC1=NCCS1)Nc1nc2ccccc2s1`?
VACV mCherry inh: inconclusive; MARV entry inh: -14%; Vaccinia Venus: inconclusive; FMDV inh: 1%; HCMV inh: -68*; Lassa entry inh: 8%

What do the screens show for `Cc1ccc(S(=O)(=O)CCC(=O)OCC(=O)NC(=O)c2ccccc2)cc1`?
VACV mCherry inh: inactive; MARV entry inh: 6%; Vaccinia Venus: -4%; FMDV inh: -16%; HCMV inh: -15; Lassa entry inh: 3%

How did COc1ccc(NC(=S)NCc2ccc(F)cc2)cc1 do in these assays?
FMDV inh: 42%; HCMV inh: -64*

Results for O=C1C2=C(Nc3ccccc3SC2c2ccco2)c2ccccc21 (stereo not given) ?
MARV entry inh: inconclusive; Vaccinia Venus: -1%; FMDV inh: 0%; HCMV inh: 29; Lassa entry inh: inconclusive

Results for CC(C)C1(C)C(=O)N=C2C3=C(CCCC3)C(=O)N21 (stereo not given) ?
MARV entry inh: 17%[46.1 µM]

How did CC(C)(C)c1ccc(OCCC(=O)Nc2ccc(N3CCOCC3)cc2N2CCOCC2)cc1 do in these assays?
VACV mCherry inh: 13µM*; MARV entry inh: inconclusive; Vaccinia Venus: -26%; FMDV inh: -20%; HCMV inh: -8; Lassa entry inh: inconclusive

How did O=C(COc1ccc2ccccc2c1)N1c2ccccc2Sc2ccccc21 do in these assays?
MARV entry inh: inconclusive; FMDV inh: -22%; HCMV inh: 16; Lassa entry inh: inconclusive

Results for CCc1ccc(NC(=O)C(=O)NCCc2sc(-c3ccc(OC)c(OC)c3)nc2C)cc1 ?
VACV mCherry inh: -26%; Vaccinia Venus: -45%; FMDV inh: -10%; HCMV inh: 16; Lassa entry inh: 16%[46.1 µM]

What do the screens show for `COc1ccc(-c2nc3cnc(OC)nc3n(Cc3cccc(OC)c3)c2=O)cc1`?
FMDV inh: -4%

Results for Cc1ccc(-n2nnnc2Sc2nc([N+](=O)[O-])nn2C)cc1 ?
VACV mCherry inh: -29%; MARV entry inh: inconclusive; Vaccinia Venus: inconclusive; FMDV inh: inconclusive; HCMV inh: -9; Lassa entry inh: inconclusive

How did CCCOc1nc2c(c(=O)n(C)c(=O)n2C)n1Cc1cccc2ccccc12 do in these assays?
VACV mCherry inh: inactive; MARV entry inh: inconclusive; Vaccinia Venus: -14%; HCMV inh: -91*; Lassa entry inh: -19%

What do the screens show for `Cc1c(C(=O)OCC2CCCO2)[nH]c2c1C(=O)CC(c1ccc(N(C)C)cc1)C2` (stereo not given)?
VACV mCherry inh: -18%; MARV entry inh: 1%; Vaccinia Venus: -21%; FMDV inh: 20µM*; HCMV inh: -28

Results for CCOc1ccccc1NC(=O)c1cnc(N2CCOCC2)c2ccccc12 ?
VACV mCherry inh: -11%; Vaccinia Venus: -5%; FMDV inh: -18%; HCMV inh: 6; Lassa entry inh: -23%[46.1 µM]

Results for C=CCNC(=S)/N=c1/ccccn1C ?
VACV mCherry inh: -7%; MARV entry inh: 4%; Vaccinia Venus: -12%; FMDV inh: -9%; HCMV inh: -98*; Lassa entry inh: 1%

How did Cc1ccc(-c2ccnc(-n3ncc(C(=O)NC[C@@H]4CCCN5CCCC[C@H]45)c3C3CC3)n2)o1 do in these assays?
VACV mCherry inh: inactive; Vaccinia Venus: -9%; FMDV inh: -11%

How did COC(=O)[C@@H]1CCCN1Cc1ccc2c(c1)CN(Cc1ccc3c(c1)CCO3)CCO2 do in these assays?
VACV mCherry inh: -6%; Vaccinia Venus: 0%; FMDV inh: -7%
